Data as given in article PMC11006913.
Residue numbers refer to the chain shown, from its start.

Experiments:
Test in all cases: PBM; 200 nM protein, PBS
Conditions in all cases: dsDNA, one strand shown
[1] = target: HOXB4 (Homo sapiens, UniProt P17483 148-234)
[2] = target: HOXA4 (Homo sapiens, UniProt Q00056 201-287, W262R)
[3] = target: HOXA2 (Homo sapiens, UniProt O43364 129-215, R185T)
[4] = target: HOXA4 (Homo sapiens, UniProt Q00056 201-287, R217L)
[5] = target: HOXB4 (Homo sapiens, UniProt P17483 148-234, V174I)
HOXB4 (Homo sapiens, UniProt P17483 148-234, V174I), sequence (P17483 148-234 V174I): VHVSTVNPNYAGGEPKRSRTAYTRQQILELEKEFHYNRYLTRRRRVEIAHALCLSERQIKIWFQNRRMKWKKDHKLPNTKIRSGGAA

[6] = target: HOXA2 (Homo sapiens, UniProt O43364 129-215, R185K)
HOXA2 (Homo sapiens, UniProt O43364 129-215, R185K), sequence (O43364 129-215 R185K): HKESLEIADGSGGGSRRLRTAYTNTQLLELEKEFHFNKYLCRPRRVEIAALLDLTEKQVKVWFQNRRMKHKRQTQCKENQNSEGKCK

[7] = target: HOXA4 (Homo sapiens, UniProt Q00056 201-287)
HOXA4 (Homo sapiens, UniProt Q00056 201-287), sequence (Q00056 201-287): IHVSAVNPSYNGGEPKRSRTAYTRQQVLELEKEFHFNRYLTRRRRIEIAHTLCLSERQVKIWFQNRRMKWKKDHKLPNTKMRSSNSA

[8] = target: VAX1 (Homo sapiens, UniProt Q5SQQ9 86-172)
VAX1 (Homo sapiens, UniProt Q5SQQ9 86-172), sequence (Q5SQQ9 86-172): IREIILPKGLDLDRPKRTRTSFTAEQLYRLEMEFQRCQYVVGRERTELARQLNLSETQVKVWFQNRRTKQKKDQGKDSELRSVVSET

[9] = target: VAX1 (Homo sapiens, UniProt Q5SQQ9 86-172, T142I)
VAX1 (Homo sapiens, UniProt Q5SQQ9 86-172, T142I), sequence (Q5SQQ9 86-172 T142I): as the sequence (Q5SQQ9 86-172) above, with T57I counted along it

[10] = target: HOXA2 (Homo sapiens, UniProt O43364 129-215, Y150S)
HOXA2 (Homo sapiens, UniProt O43364 129-215, Y150S), sequence (O43364 129-215 Y150S): as the sequence (O43364 129-215 R185K) above, with Y22S, K57R counted along it

[11] = target: HOXA4 (Homo sapiens, UniProt Q00056 201-287, W262F)
HOXA4 (Homo sapiens, UniProt Q00056 201-287, W262F), sequence (Q00056 201-287 W262F): as the sequence (Q00056 201-287) above, with W62F counted along it

[12] = target: HOXA2 (Homo sapiens, UniProt O43364 129-215)
HOXA2 (Homo sapiens, UniProt O43364 129-215), sequence (O43364 129-215): as the sequence (O43364 129-215 R185K) above, with K57R counted along it

[13] = target: VAX1 (Homo sapiens, UniProt Q5SQQ9 86-172, K157R)
VAX1 (Homo sapiens, UniProt Q5SQQ9 86-172, K157R), sequence (Q5SQQ9 86-172 K157R): as the sequence (Q5SQQ9 86-172) above, with K72R counted along it

[14] = target: T1, VENTX (Homo sapiens, UniProt O95231 78-163, Y115F)
T1 sequence: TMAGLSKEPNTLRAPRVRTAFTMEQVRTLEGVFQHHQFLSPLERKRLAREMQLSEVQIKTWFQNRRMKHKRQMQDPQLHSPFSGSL

[15] = target: HOXA7 (Homo sapiens, UniProt P31268 116-202)
HOXA7 (Homo sapiens, UniProt P31268 116-202), sequence (P31268 116-202): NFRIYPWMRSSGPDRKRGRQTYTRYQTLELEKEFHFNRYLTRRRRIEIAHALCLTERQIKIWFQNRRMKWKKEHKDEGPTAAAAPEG

[16] = target: HOXA7 (Homo sapiens, UniProt P31268 116-202, W177C)
HOXA7 (Homo sapiens, UniProt P31268 116-202, W177C), sequence (P31268 116-202 W177C): as the sequence (P31268 116-202) above, with W62C counted along it

[17] = target: ALX4 (Homo sapiens, UniProt Q9H161 200-286)
ALX4 (Homo sapiens, UniProt Q9H161 200-286), sequence (Q9H161 200-286): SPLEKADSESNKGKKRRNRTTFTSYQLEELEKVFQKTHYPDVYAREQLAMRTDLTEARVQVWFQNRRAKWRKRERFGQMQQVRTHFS

[18] = target: T2, PAX4 (Homo sapiens, UniProt O43316 9-242, R200K)
T2 sequence: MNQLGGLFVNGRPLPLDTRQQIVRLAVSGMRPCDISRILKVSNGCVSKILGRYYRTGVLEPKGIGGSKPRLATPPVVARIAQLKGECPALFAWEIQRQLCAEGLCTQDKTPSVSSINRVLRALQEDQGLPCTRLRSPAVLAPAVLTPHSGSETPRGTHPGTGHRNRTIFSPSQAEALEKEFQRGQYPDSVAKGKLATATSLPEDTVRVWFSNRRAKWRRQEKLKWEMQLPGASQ

[19] = target: T3, PAX4 (Homo sapiens, UniProt O43316 9-242)
T3 sequence: T2 sequence with K192R

[20] = target: ALX4 (Homo sapiens, UniProt Q9H161 200-286, Q225E)
ALX4 (Homo sapiens, UniProt Q9H161 200-286, Q225E), sequence (Q9H161 200-286 Q225E): as the sequence (Q9H161 200-286) above, with Q26E counted along it

[21] = target: T4, PAX4 (Homo sapiens, UniProt O43316 9-242, R200Q)
T4 sequence: T2 sequence with K192Q

[22] = target: T5, PAX4 (Homo sapiens, UniProt O43316 9-242, F177V)
T5 sequence: T2 sequence with F169V, K192R

[23] = target: T6, PAX4 (Homo sapiens, UniProt O43316 9-242, R227W)
T6 sequence: T2 sequence with K192R, R219W

HOXA4 (Homo sapiens, UniProt Q00056 201-287, R217L), sequence (Q00056 201-287 R217L): as the sequence (Q00056 201-287) above, with R17L counted along it
HOXB4 (Homo sapiens, UniProt P17483 148-234), sequence (P17483 148-234): as the sequence (P17483 148-234 V174I) above, with I27V counted along it
HOXA4 (Homo sapiens, UniProt Q00056 201-287, W262R), sequence (Q00056 201-287 W262R): as the sequence (Q00056 201-287) above, with W62R counted along it
HOXA2 (Homo sapiens, UniProt O43364 129-215, R185T), sequence (O43364 129-215 R185T): as the sequence (O43364 129-215 R185K) above, with K57T counted along it

In the case of CATCATTA, the binding signal [1] is reported as 13.4 upbm affinity estimate (log intensity, higher = more binding, comparable within an allelic series), the binding signal [2] is reported as 10.8 upbm affinity estimate (log intensity, higher = more binding, comparable within an allelic series) and the binding signal [3] is reported as 12.5 upbm affinity estimate (log intensity, higher = more binding, comparable within an allelic series). For the same sequence, the binding signal [4] was 12.3 upbm affinity estimate (log intensity, higher = more binding, comparable within an allelic series), the binding signal [5] was 14 upbm affinity estimate (log intensity, higher = more binding, comparable within an allelic series) and the binding signal [6] was 13.2 upbm affinity estimate (log intensity, higher = more binding, comparable within an allelic series). For the same sequence, the binding signal [7] was 14 upbm affinity estimate (log intensity, higher = more binding, comparable within an allelic series), the binding signal [8] was 12.9 upbm affinity estimate (log intensity, higher = more binding, comparable within an allelic series) and the binding signal [9] was 12.8 upbm affinity estimate (log intensity, higher = more binding, comparable within an allelic series). The binding signal [10] was 11 upbm affinity estimate (log intensity, higher = more binding, comparable within an allelic series), the binding signal [11] was 11.8 upbm affinity estimate (log intensity, higher = more binding, comparable within an allelic series) and the binding signal [12] was 12.3 upbm affinity estimate (log intensity, higher = more binding, comparable within an allelic series). The binding signal [13] was 12.7 upbm affinity estimate (log intensity, higher = more binding, comparable within an allelic series).
For CCTAATGA, the binding signal [1] was 13 upbm affinity estimate (log intensity, higher = more binding, comparable within an allelic series), the binding signal [2] was 10.5 upbm affinity estimate (log intensity, higher = more binding, comparable within an allelic series) and the binding signal [14] was 11.5 upbm affinity estimate (log intensity, higher = more binding, comparable within an allelic series). For the same sequence, the binding signal [3] was 12.7 upbm affinity estimate (log intensity, higher = more binding, comparable within an allelic series), the binding signal [4] was 11.7 upbm affinity estimate (log intensity, higher = more binding, comparable within an allelic series) and the binding signal [5] was 13.6 upbm affinity estimate (log intensity, higher = more binding, comparable within an allelic series). The binding signal [6] was 13.4 upbm affinity estimate (log intensity, higher = more binding, comparable within an allelic series), the binding signal [7] was 13.7 upbm affinity estimate (log intensity, higher = more binding, comparable within an allelic series) and the binding signal [8] was 13.2 upbm affinity estimate (log intensity, higher = more binding, comparable within an allelic series). For the same sequence, the binding signal [9] was 13 upbm affinity estimate (log intensity, higher = more binding, comparable within an allelic series), the binding signal [10] was 10.7 upbm affinity estimate (log intensity, higher = more binding, comparable within an allelic series) and the binding signal [11] was 11.6 upbm affinity estimate (log intensity, higher = more binding, comparable within an allelic series). For the same sequence, the binding signal [12] was 12.4 upbm affinity estimate (log intensity, higher = more binding, comparable within an allelic series) and the binding signal [13] was 13 upbm affinity estimate (log intensity, higher = more binding, comparable within an allelic series).
With GTTCATTA the binding signal [1] was 13 upbm affinity estimate (log intensity, higher = more binding, comparable within an allelic series), the binding signal [15] was 10.2 upbm affinity estimate (log intensity, higher = more binding, comparable within an allelic series) and the binding signal [5] was 13.6 upbm affinity estimate (log intensity, higher = more binding, comparable within an allelic series). For the same sequence, the binding signal [16] was 8.87 upbm affinity estimate (log intensity, higher = more binding, comparable within an allelic series).
For GATAATGA, the binding signal [1] was 13.1 upbm affinity estimate (log intensity, higher = more binding, comparable within an allelic series), the binding signal [2] was 10.7 upbm affinity estimate (log intensity, higher = more binding, comparable within an allelic series) and the binding signal [17] was 12.7 upbm affinity estimate (log intensity, higher = more binding, comparable within an allelic series). For the same sequence, the binding signal [18] was 11.2 upbm affinity estimate (log intensity, higher = more binding, comparable within an allelic series), the binding signal [19] was 11.4 upbm affinity estimate (log intensity, higher = more binding, comparable within an allelic series) and the binding signal [20] was 11.2 upbm affinity estimate (log intensity, higher = more binding, comparable within an allelic series). For the same sequence, the binding signal [3] was 12.6 upbm affinity estimate (log intensity, higher = more binding, comparable within an allelic series), the binding signal [4] was 12.3 upbm affinity estimate (log intensity, higher = more binding, comparable within an allelic series) and the binding signal [5] was 13.7 upbm affinity estimate (log intensity, higher = more binding, comparable within an allelic series). For the same sequence, the binding signal [21] was 11.2 upbm affinity estimate (log intensity, higher = more binding, comparable within an allelic series), the binding signal [6] was 13.3 upbm affinity estimate (log intensity, higher = more binding, comparable within an allelic series) and the binding signal [22] was 10.3 upbm affinity estimate (log intensity, higher = more binding, comparable within an allelic series). For the same sequence, the binding signal [7] was 13.9 upbm affinity estimate (log intensity, higher = more binding, comparable within an allelic series), the binding signal [8] was 12.9 upbm affinity estimate (log intensity, higher = more binding, comparable within an allelic series) and the binding signal [9] was 12.7 upbm affinity estimate (log intensity, higher = more binding, comparable within an allelic series). For the same sequence, the binding signal [23] was 10.6 upbm affinity estimate (log intensity, higher = more binding, comparable within an allelic series), the binding signal [10] was 10.9 upbm affinity estimate (log intensity, higher = more binding, comparable within an allelic series) and the binding signal [11] was 11.6 upbm affinity estimate (log intensity, higher = more binding, comparable within an allelic series). For the same sequence, the binding signal [12] was 12.3 upbm affinity estimate (log intensity, higher = more binding, comparable within an allelic series) and the binding signal [13] was 12.5 upbm affinity estimate (log intensity, higher = more binding, comparable within an allelic series).
